Source: PubChem BioAssay
Calls of active or inactive are those of the source. Unless noted, how the calls were made is not given here.

Assays:
[1] = system: Wnt5a (protein binding on small-molecule microarray); experiment: Wnt5a binders on small-molecule microarray, primary screen, biophysical, 635/667 nm fluorescence (AID 1142); details: 635 nm fluorescence, higher = more signal;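 further: fluorescence read at 667 nm with signal to noise per printed feature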
[2] = cell viability in Huh7 cells, primary screen, cytotoxicity control for HCV replication inhibitor project, CellTiter-Glo luminescence, basal, 48 h (AID 1143); details: Huh7 HCV replicon, higher = more signal, called active from +8 up or from −8 down;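 further: Huh7 hepatoma cells carrying a hepatitis C replication reporter with no stimulus; test concentration not given here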
[3] = P. aeruginosa biofilm formation inhibitors, primary screen, PAO1 strain, BacTiter-Glo luminescence, LB-PBS (AID 1144); details: 12 h, higher = more signal
[4] = CREB reporter modulators without forskolin, primary screen, cell-based, PC12, CRE-LacZ reporter, unstimulated (AID 1145); details: no forskolin, luminescence, 4.5 h, higher = more signal, called active from +8 up or from −8 down
[5] = CREB reporter modulators under forskolin, primary screen, cell-based, PC12, CRE-LacZ reporter, forskolin-stimulated (AID 1146); details: luminescence, 4.5 h, higher = more signal, called active from +8 up or from −8 down;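 further: PC12 cells with 6xCRE LacZ reporter stimulated by forskolin 10 µM; beta-galactosidase reporter signal reflecting CREB driven transcription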
[6] = molecular target: Streptavidin (Streptomyces avidinii) (UniProt P22629); experiment: streptavidin binders on small-molecule microarray, primary screen, artefact control for SMM compound annotation, biophysical, 635/667 nm fluorescence (AID 1147); details: streptavidin binding, higher = more signal;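 further: signal reflects streptavidin binding to arrayed compounds as a control protein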
Sequence of Streptavidin (Streptomyces avidinii) (P22629 whole entry, looked up): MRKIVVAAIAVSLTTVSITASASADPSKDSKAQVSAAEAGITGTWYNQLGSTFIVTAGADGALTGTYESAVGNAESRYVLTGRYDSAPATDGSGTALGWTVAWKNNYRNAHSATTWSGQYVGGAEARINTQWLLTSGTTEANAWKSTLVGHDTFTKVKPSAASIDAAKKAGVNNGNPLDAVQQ

[7] = small-molecule binders of probe aInhba, primary screen, biochemical, small-molecule microarray, 635/667 nm fluorescence (AID 1148); details: higher = more signal;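 further: score merges 667nm spot fluorescence with signal-to-noise for antibody binding to printed compounds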
Torsin-1A (Homo sapiens) [8] = molecular target: Torsin-1A (Homo sapiens) (UniProt O14656); experiment: torsin A binders from cell lysate, primary screen, small-molecule microarray, wild-type, 635/667 nm (AID 1149); details: COS7 hTOR1A-WT lysate, 635 nm fluorescence, higher = more signal
Sequence of Torsin-1A (Homo sapiens) (O14656 whole entry, looked up): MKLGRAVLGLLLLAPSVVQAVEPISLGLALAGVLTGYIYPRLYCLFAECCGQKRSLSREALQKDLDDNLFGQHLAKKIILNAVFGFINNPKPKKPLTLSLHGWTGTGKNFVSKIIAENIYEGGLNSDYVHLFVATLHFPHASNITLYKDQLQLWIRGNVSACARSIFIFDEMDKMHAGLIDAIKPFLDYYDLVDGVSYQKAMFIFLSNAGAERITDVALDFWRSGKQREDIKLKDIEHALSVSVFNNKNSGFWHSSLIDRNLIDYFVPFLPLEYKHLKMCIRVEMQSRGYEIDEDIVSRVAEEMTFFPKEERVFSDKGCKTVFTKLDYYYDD

Torsin-1A (Homo sapiens) [9] = molecular target: Torsin-1A (Homo sapiens) (UniProt O14656); experiment: small-molecule binders of mutant TOR1A in lysate, primary screen, cell lysate, small-molecule microarray, COS7 lysate, 635/667 nm fluorescence (AID 1150); details: COS7 hTOR1A mutant lysate, 635 nm fluorescence, higher = more signal;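 further: score pools 667 nm emission and signal to noise measuring lysate protein binding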
[10] = system: Sonic hedgehog protein (Shh); experiment: small-molecule binders of Shh protein, primary screen, biochemical, small-molecule microarray, 635/667 nm fluorescence (AID 1151); details: small-molecule microarray binding, 635 nm fluorescence; higher = more signal;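 further: Shh protein binding to compounds spotted on small-molecule microarray slides; score combines spot fluorescence intensity with signal-to-noise across triplicate slides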
[11] = E. coli DRC41 culture turbidity changes, primary screen, E. coli filamentation inducer project, strain DRC41, OD650, 48 h (AID 1152);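 further: E. coli MC1000 strain DRC41 lacking acrAB efflux pump and sulA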; details: E. coli DRC41 (acrAB sulA), higher = more signal, called active from +8 up or from −8 down
[12] = small-molecule binders of probe aLefty1, primary screen, biochemical, small-molecule microarray, 635/667 nm fluorescence (AID 1153); details: higher = more signal;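 further: score merges spot fluorescence with signal-to-noise ratio from the scanned slide images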
[13] = PSAC antagonists in infected red cells, primary screen, cell-based, P. falciparum Indochina, OD700, 1 h (AID 1154); details: P. falciparum Indochina infected RBC osmotic lysis, higher = more signal, called active from +8 up or from −8 down
[14] = PSAC antagonists in infected red cells, primary screen, cell-based, P. falciparum Indochina, OD700, 2 h (AID 1155);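 further: lysis reports solute entry through the parasite surface anion channel PSAC; channel blockers reduce lysis of infected cells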; details: P. falciparum Indochina infected erythrocytes, osmotic lysis OD700; higher = more signal, called active from +8 up or from −8 down
[15] = osmotic lysis modulators in infected erythrocytes, primary screen, PSAC antagonist project, cell-based, P. falciparum Indochina, OD700, 3 h (AID 1156); details: higher = more signal, called active from +8 up or from −8 down
[16] = PSAC antagonists in infected red cells, primary screen, cell-based, P. falciparum Indochina, OD700, 18 h (AID 1157); details: P. falciparum Indochina infected erythrocytes, osmotic lysis OD700, 18 h; higher = more signal, called active from +8 up or from −8 down
[17] = modulators of S6 phosphorylation in cells, primary screen, cell-based, A549, cytoblot, luminescence, serum-stimulated (AID 1158); details: A549 phospho-S6 cytoblot, 5 h, higher = more signal;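 further: serum-stimulated A549 lung adenocarcinoma cells; signal is phosphorylated S6 detected by cytoblot immunostaining with HRP secondary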
[18] = molecular target: NADPH oxidase 2 (Homo sapiens) (UniProt P04839); experiment: NOX2-dependent H2O2 signal modulators, primary screen, NOX inhibitor project, cell-based, HEK293-NOX2, PMA-stimulated, Amplex Red fluorescence (AID 1159); details: 45 min, higher = more signal, called active from +8 up or from −8 down; further: test concentration not given here
Sequence of NADPH oxidase 2 (Homo sapiens) (P04839 whole entry, looked up): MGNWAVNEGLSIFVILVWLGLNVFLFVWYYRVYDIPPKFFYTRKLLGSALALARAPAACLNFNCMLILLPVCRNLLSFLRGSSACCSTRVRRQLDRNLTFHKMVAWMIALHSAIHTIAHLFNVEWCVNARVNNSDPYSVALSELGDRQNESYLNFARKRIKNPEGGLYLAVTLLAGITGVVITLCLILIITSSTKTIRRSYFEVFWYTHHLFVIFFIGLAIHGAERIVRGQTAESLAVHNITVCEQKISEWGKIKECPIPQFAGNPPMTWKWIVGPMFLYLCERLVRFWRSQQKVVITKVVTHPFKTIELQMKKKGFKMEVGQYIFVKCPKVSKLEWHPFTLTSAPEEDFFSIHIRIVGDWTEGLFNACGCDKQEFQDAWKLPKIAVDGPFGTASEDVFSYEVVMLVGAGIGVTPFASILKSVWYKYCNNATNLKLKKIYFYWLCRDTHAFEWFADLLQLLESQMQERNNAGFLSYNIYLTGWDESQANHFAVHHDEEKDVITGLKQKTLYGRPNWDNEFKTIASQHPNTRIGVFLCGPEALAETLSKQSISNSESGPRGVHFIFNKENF

[19] = molecular target: NADPH oxidase 4 (Homo sapiens) (UniProt Q9NPH5); experiment: NOX4-dependent H2O2 signal modulators, primary screen, NOX inhibitor project, cell-based, HEK293-NOX4, tetracycline-induced, Amplex Red fluorescence (AID 1160); details: 45 min, higher = more signal, called active from +8 up or from −8 down
Sequence of NADPH oxidase 4 (Homo sapiens) (Q9NPH5 whole entry, looked up): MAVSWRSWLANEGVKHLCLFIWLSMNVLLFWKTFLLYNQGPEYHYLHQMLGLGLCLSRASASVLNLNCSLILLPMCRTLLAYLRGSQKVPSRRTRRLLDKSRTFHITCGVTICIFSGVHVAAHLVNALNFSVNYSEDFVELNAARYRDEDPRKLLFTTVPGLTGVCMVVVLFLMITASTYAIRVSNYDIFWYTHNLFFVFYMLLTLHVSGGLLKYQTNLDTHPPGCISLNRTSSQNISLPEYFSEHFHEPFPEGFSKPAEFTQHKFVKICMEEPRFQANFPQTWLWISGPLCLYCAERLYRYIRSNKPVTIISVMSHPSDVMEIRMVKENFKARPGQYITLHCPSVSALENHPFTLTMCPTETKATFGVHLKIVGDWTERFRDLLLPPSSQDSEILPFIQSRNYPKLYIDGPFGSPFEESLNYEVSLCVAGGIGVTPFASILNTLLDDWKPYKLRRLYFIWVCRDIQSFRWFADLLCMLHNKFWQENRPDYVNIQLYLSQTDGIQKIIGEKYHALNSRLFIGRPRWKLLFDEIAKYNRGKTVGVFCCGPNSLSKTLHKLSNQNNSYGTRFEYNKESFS

[20] = molecular target: NADPH oxidase 5 (Homo sapiens) (UniProt Q96PH1); experiment: NOX5-dependent H2O2 signal modulators, primary screen, NOX inhibitor project, cell-based, HEK293-NOX5, Amplex Red fluorescence (AID 1161); details: HEK293-NOX5, ionomycin, 45 min, higher = more signal
Sequence of NADPH oxidase 5 (Homo sapiens) (Q96PH1 whole entry, looked up): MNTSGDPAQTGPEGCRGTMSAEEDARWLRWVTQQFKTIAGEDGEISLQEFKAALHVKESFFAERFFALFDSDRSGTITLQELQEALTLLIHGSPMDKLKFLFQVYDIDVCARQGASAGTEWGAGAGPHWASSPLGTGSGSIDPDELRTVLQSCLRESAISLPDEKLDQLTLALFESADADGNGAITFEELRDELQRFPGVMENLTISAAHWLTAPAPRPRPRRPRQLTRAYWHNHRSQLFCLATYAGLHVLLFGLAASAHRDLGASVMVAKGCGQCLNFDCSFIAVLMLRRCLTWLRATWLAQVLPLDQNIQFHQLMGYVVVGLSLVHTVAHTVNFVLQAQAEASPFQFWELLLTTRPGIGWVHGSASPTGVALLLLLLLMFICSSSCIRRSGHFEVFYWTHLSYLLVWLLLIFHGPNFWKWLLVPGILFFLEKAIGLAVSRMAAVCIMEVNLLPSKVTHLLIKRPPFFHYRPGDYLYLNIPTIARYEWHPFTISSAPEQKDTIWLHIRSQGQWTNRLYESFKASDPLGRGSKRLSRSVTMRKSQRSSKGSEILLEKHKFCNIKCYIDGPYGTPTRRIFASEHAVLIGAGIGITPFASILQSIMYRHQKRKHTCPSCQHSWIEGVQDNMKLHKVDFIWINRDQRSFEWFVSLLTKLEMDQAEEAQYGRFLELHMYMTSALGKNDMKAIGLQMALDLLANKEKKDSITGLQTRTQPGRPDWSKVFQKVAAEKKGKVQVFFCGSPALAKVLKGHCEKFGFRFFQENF

Compound | composite z-score [1] | z-score [2] | z-score [3] | z-score [4] | z-score [5] | composite z-score [6] | composite z-score [7] | composite z-score (Torsin-1A (Homo sapiens) [8]) | composite z-score (Torsin-1A (Homo sapiens) [9]) | composite z-score [10] | z-score [11] | composite z-score [12] | z-score [13] | z-score [14] | z-score [15] | z-score [16] | z-score [17] | z-score [18] | z-score [19] | z-score [20]
CC(C)NC(=O)[C@@H]1c2ccccc2C(=O)N(Cc2ccccc2C(F)(F)F)[C@H]1c1ccc(CO)cc1 | -0.0854 | -2.26 (inactive) | -0.949 (inactive) | -0.179 (inactive) | 1.71 (inactive) | -0.962 | -0.169 | -0.371 | 0.0029 | -0.214 | 0.0029 (inactive) | -0.556 | 2.58 (inactive) | 0.0744 (inactive) | 1.32 (inactive) | 0.596 (inactive) | -0.262 | 1.21 (inactive) | -0.805 (inactive) | -1.97
C=CCNC(=O)[C@H]1[C@@H]2C(=O)O[C@@H](c3ccccc3)[C@@H](c3ccccc3)N2[C@@H](c2ccc(OCCO)cc2)[C@]12C(=O)Nc1ccc(C#CC3(O)CCCCCC3)cc12 | 0.564 | -3.3 (inactive) | 0.15 (inactive) | -0.329 (inactive) | 0.566 (inactive) | 0.618 | 0.108 | 0.406 | 0.564 | 1.31 | 0.803 (inactive) | 0.523 | 2.48 (inactive) | 1.54 (inactive) | -0.441 (inactive) | 0.311 (inactive) | 0.977 | 1.94 (inactive) | 1.18 (inactive) | 0.902
O=C1c2ccccc2[C@@]2(Cc3ccccc3N(Cc3ccccc3)C2=O)[C@H](c2ccc(CO)cc2)N1Cc1ccccc1Cl | -0.131 | -1.35 (inactive) | -1.09 (inactive) | -0.322 (inactive) | 0.164 (inactive) | -0.463 | -0.13 | -1.29 | 0.454 | -0.971 | -0.29 (inactive) | -0.0479 | 0.705 (inactive) | 0.387 (inactive) | -0.113 (inactive) | 0.18 (inactive) | 0.272 | -0.534 (inactive) | -0.644 (inactive) | -1.11
C[N+](C)(C)CCCC[C@@H]1NC(=O)[C@H]2C[C@@H](C(=O)NCCCCCNC(=O)CS)[C@@H](c3cccc(OCCO)c3)N2C1=O | 0.0448 | -0.907 (inactive) | 0.236 (inactive) | 0.13 (inactive) | 0.487 (inactive) | 0.474 | -0.176 | 0.116 | 0.653 | 0.602 | 0.19 (inactive) | 0.144 | 1.59 (inactive) | -0.0251 (inactive) | -0.89 (inactive) | 0.204 (inactive) | -0.0362 | 1.94 (inactive) | 0.816 (inactive) | 1.35
O=C1C[C@@](C(=O)NCc2ccccc2)(c2ccc([N+](=O)[O-])cc2)[C@@H](c2ccc(CO)cc2)N1C1CCCCC1 | 0.203 | -4.1 (inactive) | -0.967 (inactive) | 0.531 (inactive) | -0.932 (inactive) | -0.0057 | 0.333 | 0.944 | 0.812 | 0.998 | 1.09 (inactive) | 0.857 | 0.661 (inactive) | -0.881 (inactive) | -0.436 (inactive) | -0.877 (inactive) | 1.58 | -0.522 (inactive) | 0.333 (inactive) | 0.0696
N#Cc1ccc(NN2C(C(O)C3CC=CCC3)C=CC3C(=O)N(c4ccccc4)C(=O)C32)cc1 (stereo not given) | 0.223 | 0.595 (inactive) | -1.34 (inactive) | 0.629 (inactive) | 0.516 (inactive) | 0.126 | -0.0131 | -0.694 | 0.202 | 2.08 | -0.411 (inactive) | 0.364 | 16.9 (active) | 3.34 (inactive) | 0.889 (inactive) | 1.14 (inactive) | -0.723 | -1.21 (inactive) | -2.27 (inactive) | -2.39
Cc1ccc(S[C@]2(C(=O)NC(C)C)CC(=O)N(C3CCCCC3)[C@@H]2c2ccc(CO)cc2I)cc1 | 0.0335 | -3.94 (inactive) | -1.17 (inactive) | -0.608 (inactive) | 0.74 (inactive) | 1.46 | -0.0589 | 1.21 | 2.76 | 1.95 | 0.497 (inactive) | -0.0564 | 6.28 (inactive) | 1.47 (inactive) | 1.18 (inactive) | 0.916 (inactive) | -0.052 | 0.877 (inactive) | 0.292 (inactive) | 1.89
COCCOC(=O)N1C(=O)[C@@]2(c3cc(C#CC4(O)CCCCCC4)ccc31)[C@H](c1ccc(O)cc1)N1[C@H](c3ccccc3)[C@H](c3ccccc3)OC(=O)[C@H]1[C@@H]2C(=O)N1CCCCCCC1 | 0.357 | -0.844 (inactive) | 0.887 (inactive) | 0.484 (inactive) | -0.125 (inactive) | -0.215 | -0.0631 | 0.123 | 0.275 | 1.09 | 0.341 (inactive) | 1.08 | 1.13 (inactive) | 0.928 (inactive) | 0.0786 (inactive) | 0.166 (inactive) | -0.363 | 1.61 (inactive) | 0.0838 (inactive) | 1.41
COC(=O)[C@@]1(Cc2ccc(F)cc2)[C@H]2c3cc(C(=O)N4CCCC4)n(CCc4ccccn4)c3C[C@H]2CN1C(=O)c1ccccc1 | -0.0942 | -0.619 (inactive) | -0.237 (inactive) | 2.87 (inactive) | 0.245 (inactive) | 0.478 | 0.0889 | -0.226 | 0.783 | 0.208 | -1.04 (inactive) | 0.413 | 1.8 (inactive) | 0.408 (inactive) | 0.394 (inactive) | 0.446 (inactive) | -0.697 | 0.557 (inactive) | -0.279 (inactive) | -0.188
